Where a name gives a salt, the structure may show the parent alone.
Test system: hsa-mir-221 loop
Experiment: normalised indicator fluorescence (fraction of RNA + indicator signal without compound); higher = less displacement of indicator (weaker competition)
Settings: compound concentration: 5 uM; 30 min; indicator: TO-PRO-1 0.1 uM; RNA concentration: 0.1 uM
Outline: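 Compounds, each at about 5 uM final from 0.25 μL of 1 mM DMSO stock, were tested in 96-well plates for displacement of TO-PRO-1 or TO-PRO-3 from RNA in 20 mM phosphate pH 7.0, 20 mM NaCl, 80 mM KCl. Fluorescence was recorded after 30 min on an Infinite 200 PRO (excitation 485 or 620 nm). Reported values are averages of two independent experiments, calculated as indicator fluorescence minus the buffer-plus-indicator blank, divided by the RNA-plus-indicator signal without compound.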

Compound | normalised indicator fluorescence
CC(=O)O[C@H]1C[C@@]2(C)[C@@H](C[C@@H](O)[C@H]3[C@@]4(C)CC[C@@H](O)[C@@H](C)[C@@H]4CC[C@@]32C)/C1=C(\CCC=C(C)C)C(=O)O [Sodium fusidate] | 1.01
CC(=O)CCCCn1c(=O)c2c(ncn2C)n(C)c1=O [Pentoxifylline] | 1.01
Cc1c(C)c2c(c(C)c1O)CC[C@@](C)(CCC[C@H](C)CCC[C@H](C)CCCC(C)C)O2 [Vitamin E] | 1.02
O=C(NC(Cc1cc(=O)[nH]c2ccccc12)C(=O)O)c1ccc(Cl)cc1 (stereo unspecified) [Rebamipide] | 1.08
NC(=O)c1ccc(N(C(N)=O)c2c(F)cccc2F)nc1-c1ccc(F)cc1F | 1.06
CC(C)OC(=O)CCC/C=C\C[C@@H]1[C@@H](CC[C@@H](O)CCc2ccccc2)[C@H](O)C[C@@H]1O [Latanoprost] | 1.01
CCCC(C(=O)OCCN(CC)CC)(c1ccccc1)c1ccccc1 [Proadifen hydrochloride] | 1.08
COC1=C2C[C@@H](C)C[C@H](OC)[C@H](O)[C@@H](C)/C=C(\C)[C@H](OC(N)=O)[C@@H](OC)/C=C\C=C(/C)C(=O)NC(=CC1=O)C2=O [Geldanamycin] | 1.04
COc1ccc(C(=C2C(=O)Nc3ccccc32)c2ccc(OC)cc2)cc1 | 1.1
O=C1C[C@@H](c2ccc(O)cc2)Oc2cc(O)cc(O)c21 [Naringenin] | 1.07
[I-].[K+] [Potassium iodide] | 1.08
CO[C@H]1/C=C/O[C@@]2(C)Oc3c(C)c(O)c4c(c3C2=O)C2=NC3(CCN(CC(C)C)CC3)NC2=C(NC(=O)/C(C)=C\C=C\[C@H](C)[C@H](O)[C@@H](C)[C@@H](O)[C@@H](C)[C@H](OC(C)=O)[C@@H]1C)C4=O [Rifabutin] | 0.997
O=C(O)/C=C/c1ccc(Cn2ccnc2)cc1 [Ozagrel] | 1.07
CC1(C)OC(=O)C=C[C@]2(C)[C@H]3CC[C@@]4(C)[C@H](c5ccoc5)OC(=O)[C@H]5O[C@]54[C@]3(C)C(=O)C[C@@H]12 [Obacunone] | 1.12
NNC(=O)c1ccncc1 [Isoniazid] | 0.976
CC1=NN(c2ccccc2)C(=O)C1 [Edaravone] | 1.05
CC(C)(O)[C@@H]1CC[C@](C)([C@H]2[C@@H](O)C[C@@]3(C)[C@@H]4C[C@H](O)[C@H]5C(C)(C)[C@@H](O[C@@H]6OC[C@@H](O)[C@H](O)[C@H]6O[C@@H]6O[C@H](CO)[C@@H](O)[C@H](O)[C@H]6O)CC[C@@]56C[C@@]46CC[C@]23C)O1 [Astragaloside III] | 1.06
O=C(Nc1ccc2[nH]nc(-c3ccncc3)c2c1)[C@@H]1CCN(CC(=O)N2CCN(c3ccc(-c4ncccn4)cc3)CC2)C1 | 1.04
O=C(COc1ccc(Cl)cc1)NC1CCC(NC(=O)COc2ccc(Cl)cc2)CC1 (stereo unspecified) | 1.05
Oc1cc(O)c2c(c1)O[C@H](c1ccc(O)c(O)c1)[C@@H](O)C2 [Cianidanol] | 1.16
C[C@@H]1O[C@@H](O[C@@H]2[C@@H](O)[C@H](OCCc3ccc(O)c(O)c3)O[C@H](CO)[C@H]2OC(=O)/C=C/c2ccc(O)c(O)c2)[C@H](O)[C@H](O)[C@H]1O [Verbascoside] | 1.07
